These results are taken from PubChem BioAssay.

Activity calls are given as the source filed them.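 How the source made its calls, unless noted: active means NADPH fluorescence slope more negative than the mean of all samples by about 3 SD, 99.7% confidence; inactive means the rest.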

A short description of assay [1]: inhibitors of TNFa-induced NFkB p65 translocation, primary screen, imaging, HUVEC, MLSMR starter and 10KST1 sets (AID 438;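 active means inhibition above 20% together with a positive visual image hit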;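 further: compound added about 3h40 before a 20 min TNFalpha stimulation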;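 on inhibition: signal is the nuclear over cytoplasmic p65 intensity ratio per well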). As to conditions: HUVEC TNFa-induced p65 nuclear translocation; cell count: measured here: nuclei count (cytotoxicity indicator), at 2.08 µM; inhibition: at 2 µM, stronger effect = higher value, 0% TNFa-plus-vehicle, 100% no-TNFa wells.
Assay [2] is described as follows: reduction of polyQ htt aggregates in cells – imaging, exon1htt(103Q)mCFP cells, high-content imaging, primary screen (AID 483;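 active means visual image review flags a hit and inhibition of aggregation exceeds 20%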;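 further: compound exposure lasted 3 days before fixation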;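 on nuclei count: percent of the per-plate median nuclei count of sample wells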). As to conditions: exon1htt(103Q)mCFP cell line, aggregate imaging, at 2 µM; inhibition of aggregation: stronger effect = higher value; nuclei count: measured here: cell count, toxicity.
The nature of assay [3]: endothelial E-selectin expression blockers – imaging, HUVEC, immunofluorescence, MLSMR starter and 10KST1 sets, primary screen (AID 487;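 active means visually confirmed hit in the image check and inhibition above 20%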;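 on inhibition: signal is fraction of cell area covered by stained E-selectin grains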;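 on nuclei count: 100% = median nuclei count of all wells on the same plate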). As to conditions: HUVEC TNFalpha-induced E-selectin immunofluorescence imaging, at 2 µM; inhibition: stronger effect = higher value; nuclei count: measured here: cell number, toxicity.
Assay [4] deals with Voltage-gated potassium channel subunit beta-2 (Rattus norvegicus) (UniProt P62483). Nature of the assay: inhibitors of rat Kvbeta2 reductase activity – biochemical, NADPH fluorescence, primary screen (AID 622;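 active means fluorescence slope higher than the sample average by over 3 SD, cut at about -0.22 in these data, passing the limit was not always enough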;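 further: slope of raw intensity against log time taken from 70 to 1610 s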). As to conditions: recombinant KvBeta, 4-cyanobenzaldehyde reduction, at 10 µM, stronger effect = higher value.
The target is the same in assay [5]. Nature of the assay: enhancers of rat Kvbeta2 NADPH turnover – biochemical, NADPH fluorescence, primary screen (AID 623).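 Further: fluorescence intensity change per second fitted from 20 to 320 s.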 As to conditions: Recombinant KvBeta, NADPH fluorescence decrease slope, 10 min; at 10 µM; stronger effect = lower value.
The target of assay [6] is Alpha-2C adrenergic receptor (Homo sapiens) (UniProt P18825). As to the kind of experiment: compounds altering alpha2C-coupled GIRK flux – cell-based, HEK293 alpha2C/GIRK1/2, thallium flux, primary screen (AID 624;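 active means fluorescence slope after compound addition differing from the mean of all screened samples at 99.7% confidence, in either direction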;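 further: slope of fluorescence ratio to pre-addition baseline per second over 15 to 24 s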). As to conditions: thallium flux BTC fluorescence, at 10 µM, actives lie on both sides.
The nature of assay [7]: blockers of RIG-like receptor reporter activation – cell-based, Sendai virus stimulus, luciferase, 10K MLSCN set, TLR/RLR signaling modifier project, primary screen (AID 602276;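 active means inhibition at or above 50% at 10 µM; inactive means inhibition below 50%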;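 further: firefly luciferase from ISG56 promoter only with Renilla not read in this screen; 0% = Sendai virus plus DMSO and 100% = medium plus DMSO without virus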). As to conditions: HEK293 RL24 IRF3 luciferase reporter, at 10 µM, stronger effect = higher value.
Assay [8] in a line: TLR3 IRF3 reporter activation blockers – cell-based, poly I:C stimulus, luciferase, 10K MLSCN set, primary screen (AID 602277;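 active means inhibition of the reporter signal at or above 50%; inactive means inhibition below 50%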). As to conditions: HEK293-TLR3 RL24 IRF3 luciferase reporter, at 10 µM, stronger effect = higher value.

Chain of Alpha-2C adrenergic receptor (Homo sapiens) (P18825 whole entry, looked up): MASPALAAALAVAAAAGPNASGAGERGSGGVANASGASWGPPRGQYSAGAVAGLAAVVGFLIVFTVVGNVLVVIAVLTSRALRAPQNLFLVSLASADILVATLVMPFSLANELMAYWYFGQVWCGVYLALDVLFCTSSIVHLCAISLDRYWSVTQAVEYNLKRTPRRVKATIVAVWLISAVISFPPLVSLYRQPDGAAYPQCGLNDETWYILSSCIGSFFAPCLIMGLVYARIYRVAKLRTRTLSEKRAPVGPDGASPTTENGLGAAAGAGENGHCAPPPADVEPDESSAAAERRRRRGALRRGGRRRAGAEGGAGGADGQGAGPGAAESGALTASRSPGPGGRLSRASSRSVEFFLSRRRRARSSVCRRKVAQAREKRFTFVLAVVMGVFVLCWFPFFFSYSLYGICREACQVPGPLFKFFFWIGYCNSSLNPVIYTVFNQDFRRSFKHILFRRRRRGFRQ
Chain of Voltage-gated potassium channel subunit beta-2 (Rattus norvegicus) (P62483 whole entry, looked up): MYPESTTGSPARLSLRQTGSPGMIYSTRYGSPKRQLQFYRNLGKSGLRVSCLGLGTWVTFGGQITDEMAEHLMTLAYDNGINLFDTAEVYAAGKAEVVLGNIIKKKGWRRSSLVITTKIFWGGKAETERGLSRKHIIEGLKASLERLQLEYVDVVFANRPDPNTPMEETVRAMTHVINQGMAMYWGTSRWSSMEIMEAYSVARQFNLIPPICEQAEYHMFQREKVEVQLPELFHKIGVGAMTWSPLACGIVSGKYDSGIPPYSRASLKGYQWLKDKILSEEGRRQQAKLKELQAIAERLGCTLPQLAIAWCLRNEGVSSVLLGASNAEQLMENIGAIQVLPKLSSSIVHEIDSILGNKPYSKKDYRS

Usually inhibition stands for the relative decrease from the control value, in per cent. For `O=C(OCCN=C1NS(=O)(=O)c2ccccc21)C1CC(=O)N(c2ccc(Cl)cc2)C1` (centres undefined), the cell count in assay [1] came to 354. Moreover, the inhibition in assay [1] was 2.7% (inactive); in assay [3], -44.7% (inactive); in assay [7], 6.2% (inactive); in assay [8], 23.6% (inactive). Further, the inhibition of aggregation in assay [2] was -0.2% (inactive). The nuclei count in assay [2] is 118%; in assay [3] it was 107%. The fluorescence slope in assay [4] is -0.448 (inactive). Also, the NADPH fluorescence slope in assay [5] is 2.4e-05 (inactive). Also, the slope in assay [6] is 0.00337 (inactive).
Take `CCn1cc(C(=O)OCc2ccc(F)cc2)c(=O)c2ccc(C)nc21`: the cell count in assay [1] was 360. In addition, the inhibition in assay [1] is 0.4% (inactive); in assay [3], -16.9% (inactive); in assay [7], 11.6% (inactive); in assay [8], -3.06% (inactive). For the same compound, the inhibition of aggregation in assay [2] was -17.1% (inactive). The figures for the nuclei count in assay [2] and in assay [3] were 102% and 98%, respectively. The fluorescence slope in assay [4] is -0.428 (inactive). For the same compound, the NADPH fluorescence slope in assay [5] is -2.4e-05 (inactive). In assay [6], the slope was 0.00561 (inactive).
`CCOc1ccc(OCC)c(NC(=O)CN2CCN(C(=O)c3ccco3)CC2)c1`: the cell count in assay [1] came out at 554. In addition, the inhibition in assay [1] was -19.4% (inactive); in assay [3] it was -77.5% (inactive); in assay [7], -15.6% (inactive); in assay [8], -16.4% (inactive). The inhibition of aggregation in assay [2] was -12.3% (inactive). Moreover, the figures for the nuclei count in assay [2] and in assay [3] were 122% and 102%, respectively. In addition, the fluorescence slope in assay [4] was -0.546 (inactive). Further, the NADPH fluorescence slope in assay [5] was 1.9e-05 (inactive). The slope in assay [6] was 0.00515 (inactive).
Regarding `CN1C(=O)C(O)(CC(=O)c2ccc(F)cc2)c2cc(Br)ccc21` (centres undefined), the cell count in assay [1] was 580. The inhibition in assay [1] was 6% (inactive); in assay [3] it was 16.6% (inactive); in assay [7], 22.4% (inactive); in assay [8] it was 41.2% (inactive). Also, in assay [2], the inhibition of aggregation was 22.6% (inactive). The nuclei count in assay [2] is 69.5%; in assay [3], 97.6%. In addition, the fluorescence slope in assay [4] is -0.436 (inactive). Also, the NADPH fluorescence slope in assay [5] was -7.2e-05 (inactive). The slope in assay [6] was 0.0055 (inactive).
Consider `O=P(O)(O)C(O)C(F)(F)C(F)(F)C(F)(F)C(F)F` (centres undefined), for which the cell count in assay [1] amounted to 436. In addition, the inhibition is 8.1% (inactive) in assay [1], 12.7% (inactive) in assay [3], 19.8% (inactive) in assay [7] and 17.5% (inactive) in assay [8]. The inhibition of aggregation in assay [2] is -7% (inactive). For the same compound, the values for the nuclei count in assay [2] and in assay [3] were 108% and 127%, respectively. Moreover, in assay [4], the fluorescence slope was -0.31 (inactive). Besides, the NADPH fluorescence slope in assay [5] is -2e-06 (inactive). Also, the slope in assay [6] was 0.0027 (inactive).
For the compound `COc1ccc2ccccc2c1CN1CCCC(CO)C1` (centres undefined), in assay [1], the cell count was found to be 745. Besides, the inhibition was 3.4% (inactive) in assay [1], 53% (inactive) in assay [3], 16% (inactive) in assay [7] and 35.4% (inactive) in assay [8]. Moreover, the inhibition of aggregation in assay [2] was 4.4% (inactive). Further, the nuclei count in assay [2] turned out to be 110%; in assay [3], 97.2%. Besides, in assay [4], the fluorescence slope was -0.422 (inactive). Also, the NADPH fluorescence slope in assay [5] was -8.2e-05 (inactive). Further, the slope in assay [6] was 0.00503 (inactive).
For `Cc1ccccc1OCc1nnc(SCC(=O)NCc2ccccc2)n1C`, the cell count in assay [1] was 409. Besides, the inhibition was 3.9% (inactive) in assay [1], -22.7% (inactive) in assay [3], 12% (inactive) in assay [7] and 23.6% (inactive) in assay [8]. Moreover, the inhibition of aggregation in assay [2] is -6.5% (inactive). In addition, the nuclei count in assay [2] was determined as 106%; in assay [3], 120%. The fluorescence slope in assay [4] was -0.521 (inactive). Further, the NADPH fluorescence slope in assay [5] was 5.8e-06 (inactive). In assay [6], the slope is 0.00575 (inactive).
`Cc1ccc(C2CC(c3ccc(C)cc3)n3nc(N)nc3N2)cc1` (centres undefined): in assay [1], the cell count was 871. For the same compound, the inhibition in assay [1] is 2.8% (inactive); in assay [3], -71.7% (inactive); in assay [7], -11.6% (inactive); in assay [8] it was 0.814% (inactive). For the same compound, in assay [2], the inhibition of aggregation was 15.1% (inactive). Moreover, the nuclei count turned out to be 95.1% in assay [2] and 116% in assay [3]. Also, the fluorescence slope in assay [4] is -0.613 (inactive). Further, the NADPH fluorescence slope in assay [5] was -1.7e-05 (inactive). Further, the slope in assay [6] was 0.00808 (inactive).
As to `CCSc1nnc(N2C(=O)CC(c3ccsc3)C3=C2CC(C)(C)CC3=O)s1` (centres undefined), the cell count in assay [1] was determined as 558. Moreover, the inhibition in assay [1] is 0% (inactive); in assay [3] it was -46.6% (inactive); in assay [7] it was 11.7% (inactive); in assay [8], 35.7% (inactive). Moreover, in assay [2], the inhibition of aggregation was 4.8% (inactive). The values for the nuclei count in assay [2] and in assay [3] were 109% and 115%, respectively. In assay [4], the fluorescence slope is -0.55 (inactive). Further, in assay [5], the NADPH fluorescence slope is -4.6e-05 (inactive). Besides, in assay [6], the slope is 0.00599 (inactive).
With `CCC(=O)N/C(N)=N/c1nc(C)c2cc(OC)ccc2n1`, the cell count in assay [1] amounted to 730. The inhibition is 10.7% (inactive) in assay [1], 9.1% (inactive) in assay [3], -62.4% (inactive) in assay [7] and -122% (inactive) in assay [8]. Moreover, the inhibition of aggregation in assay [2] is -24.4% (inactive). Also, the nuclei count worked out at 95.9% in assay [2] and 92.1% in assay [3]. Moreover, the fluorescence slope in assay [4] is -0.378 (inactive). Also, the NADPH fluorescence slope in assay [5] is -1.1e-05 (inactive). The slope in assay [6] is 0.00511 (inactive).
Consider `COc1ccccc1CCNC(=O)C1CCCO1` (centres undefined), for which, in assay [1], the cell count is 665. For the same compound, the inhibition was -8.8% (inactive) in assay [1], -45.2% (inactive) in assay [3], 0.904% (inactive) in assay [7] and -9.53% (inactive) in assay [8]. Further, the inhibition of aggregation in assay [2] is -27.9% (inactive). In addition, the nuclei count in assay [2] was found to be 118%; in assay [3], 98.9%. For the same compound, in assay [4], the fluorescence slope was -0.401 (inactive). Moreover, the NADPH fluorescence slope in assay [5] is -1.9e-05 (inactive). In addition, the slope in assay [6] is 0.00423 (inactive).
As for `CC1CC(C)CN(CC(=O)Nc2ccc(S(N)(=O)=O)cc2)C1` (centres undefined), the cell count in assay [1] is 368. The inhibition in assay [1] was 1.4% (inactive); in assay [3], 30.9% (inactive); in assay [7] it was 7.84% (inactive); in assay [8], 12.5% (inactive). Further, the inhibition of aggregation in assay [2] was -27.5% (inactive). In addition, the nuclei count in assay [2] turned out to be 113%; in assay [3] it was 96.7%. Besides, the fluorescence slope in assay [4] was -0.517 (inactive). Moreover, the NADPH fluorescence slope in assay [5] was -3e-05 (inactive). Moreover, in assay [6], the slope was 0.00537 (inactive).
In the case of `COc1ccccc1-c1nnc(SCC(=O)N2CC(C)CC(C)C2)o1` (centres undefined), the cell count in assay [1] was 351. Also, the inhibition was 11.1% (inactive) in assay [1], 28% (inactive) in assay [3], 21.4% (inactive) in assay [7] and 29.2% (inactive) in assay [8]. The inhibition of aggregation in assay [2] was -3.7% (inactive). For the same compound, the nuclei count in assay [2] is 112%; in assay [3], 94.8%. Besides, the fluorescence slope in assay [4] was -0.411 (inactive). Further, in assay [5], the NADPH fluorescence slope is -5.2e-05 (inactive). The slope in assay [6] is 0.00365 (inactive).
On to `COc1ccc(N(CC(=O)Nc2ccc3c(c2)OCCO3)S(=O)(=O)c2cccnc2)cc1`, for which the cell count in assay [1] was 515. The inhibition in assay [1] is -3.3% (inactive); in assay [3], -36.8% (inactive); in assay [7], -5.76% (inactive); in assay [8] it was 17.1% (inactive). Besides, the inhibition of aggregation in assay [2] was 13.1% (inactive). The nuclei count came to 117% in assay [2] and 122% in assay [3]. Also, the fluorescence slope in assay [4] was -0.608 (inactive). For the same compound, the NADPH fluorescence slope in assay [5] was -7e-05 (inactive). In addition, in assay [6], the slope is 0.00783 (inactive).
